The record followed here is the supplement of paper PMC12297408.

“And” between values parts separate entries of the source, which are not always exact repeats. Identical values can stand only once. Counter-ions that a name gives are not always drawn. Values without a mark were called inactive.

Test [1] relates to Plasmodium falciparum NF54/iGP1_RE9H ulg8 stage V gametocytes. Put plainly: gametocyte viability (luciferase signal relative to DMSO control) (% of DMSO control); higher = less gametocytocidal activity, active = 50 or less. The settings on record: exposure time: 72 h. As for the experimental part:
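Synchronous P. falciparum NF54/iGP1_RE9H ulg8 mature stage V gametocytes (day 12) were exposed to Cayman Epigenetics Screening Library compounds at 10 µM or 1 µM for 72 h at 37 °C. Viability was read as RE9H luciferase bioluminescence, normalised to DMSO plate controls (100%); 50 µM methylene blue was the positive control.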

For test [2] the test system is unchanged. Put plainly: gametocyte viability (luciferase signal relative to DMSO control) (% of DMSO control); higher = less gametocytocidal activity, active = 50 or less. The settings on record: exposure time: 72 h. Summed up:
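Gametocyte viability is reported relative to the average of DMSO vehicle wells on the same plate. The assay used day-12 stage V NF54/iGP1_RE9Hulg8 gametocytes at ~2.5% gametocytemia and 3% hematocrit, in 0.5% Albumax II medium, added to 96-well plates of compounds spotted in nanolitre volumes for final 10 µM or 1 µM, one well each. After 72 h at 37 °C, 90 µl was mixed with 10 µl D-luciferin (30 mg/ml), and luminescence was recorded with an IVIS Lumina II.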
This is another data set of the same source.

`O=C(O)C(Cc1c[nH]c2ccccc12)N1C(=O)c2ccccc2C1=O` (stereo unspecified): the gametocyte viability in test [1] (concentration: 1 µM) was 86.9; in test [1] (concentration: 10 µM), 84.3.

On to `CCCCN(Cc1ccc(C(=O)NO)cc1)C(=O)Nc1ccccc1` [Nexturastat A], for which the gametocyte viability in test [1] (concentration: 1 µM) was 103; in test [1] (concentration: 10 µM), 67.7.

Take `CCCCCCCCOC(=O)C(O)CCC(=O)O` (stereo not drawn) [Octyl-α-hydroxyglutarate]: the gametocyte viability was 92.4 in test [1] (concentration: 1 µM) and 95.4 in test [1] (concentration: 10 µM).

Take `Clc1ccc(-c2csc(NN=C3CCCC3)n2)cc1` [CPTH2 (hydrochloride)]: the gametocyte viability was 98.4 in test [1] (concentration: 1 µM) and 83.9 in test [1] (concentration: 10 µM).

As for `COc1cc2c(NC3CCN(C)CC3)nc(N3CCCN(C)CC3)nc2cc1OCCCN(C)C`, the gametocyte viability in test [1] (concentration: 1 µM) is 89.8; in test [1] (concentration: 10 µM), 84.

For `O=C(CCCCCCSc1ccc2ccccc2c1)NO`, the gametocyte viability is 84.8 in test [1] (concentration: 1 µM) and 84.6 in test [1] (concentration: 10 µM).

Regarding `O=C(NCc1ccccc1)c1c(/N=C/c2c(O)ccc3ccccc23)sc2c1CCCC2`, the gametocyte viability in test [1] (concentration: 1 µM) is 103; in test [1] (concentration: 10 µM), 94.2.

`O=C(O)CC[C@H](O)C(=O)O` [L-α-Hydroxyglutaric Acid (sodium salt)]: the gametocyte viability in test [1] (concentration: 1 µM) was 92.7; in test [1] (concentration: 10 µM), 86.7.

Turning to `O=C(/C=C/C#Cc1cccc(NS(=O)(=O)c2ccccc2)c1)NO` [Oxamflatin], the gametocyte viability in test [1] (concentration: 1 µM) was 101; in test [1] (concentration: 10 µM) it was 168.

Regarding `O=Nc1ccc(O)c2ncccc12` [5-Nitroso-8-quinolinol], the values for the gametocyte viability in test [1] (concentration: 1 µM) and in test [1] (concentration: 10 µM) were 88.4 and 11.5 (active), respectively.

For `O=C([C@@H](Cc1cccc(C(F)(F)F)c1)NS(=O)(=O)c1cc(F)c2c(c1)CCNC2)N1CCCC1` [(R)-PFI-2 (hydrochloride)], the gametocyte viability in test [1] (concentration: 1 µM) is 85.2; in test [1] (concentration: 10 µM) it was 77.8.

Consider `Nc1nc(=S)c2[nH]cnc2[nH]1` [6-Thioguanine], for which the gametocyte viability in test [1] (concentration: 1 µM) is 90.1; in test [1] (concentration: 10 µM) it was 94.6.

For the molecule `Cc1[nH]c2ccccc2c1CCNCc1ccc(/C=C/C(=O)NO)cc1` [Panobinostat], the gametocyte viability in test [1] (concentration: 1 µM) is 60.2; in test [1] (concentration: 10 µM) it was 61.4.

On to `CNC(=O)c1cc(Oc2ccc(NC(=O)Nc3ccc(Cl)c(C(F)(F)F)c3)cc2)ccn1` [Sorafenib (Nexavar)], for which the values for the gametocyte viability in test [2] (concentration: 1 µM) and in test [2] (concentration: 10 µM) were 114 and 115, respectively.

As to `O=c1cc(N2CCOCC2)oc2c(-c3cccc4c3sc3ccccc34)cccc12`, the gametocyte viability in test [2] (concentration: 1 µM) was 106; in test [2] (concentration: 10 µM), 105.

Consider `CNCCNS(=O)(=O)c1cccc2cnccc12`, for which the gametocyte viability in test [2] (concentration: 1 µM) was 104; in test [2] (concentration: 10 µM), 108.

Regarding `C[C@@H](Oc1cc(-c2cnn(C3CCNCC3)c2)cnc1N)c1c(Cl)ccc(F)c1Cl`, the results for the gametocyte viability in test [2] (concentration: 1 µM) and in test [2] (concentration: 10 µM) were 88.7 and 30.2 (active), respectively.

Consider `C#Cc1cccc(Nc2ncnc3cc(OCCOC)c(OCCO)cc23)c1` [OSI-420 (Desmethyl Erlotinib)], for which the figures for the gametocyte viability in test [2] (concentration: 1 µM) and in test [2] (concentration: 10 µM) were 92.8 and 97, respectively.

For the molecule `CNC(=O)c1ccc(C)c(-n2c(C)cc(OCc3ccc(F)cc3F)c(Br)c2=O)c1`, the figures for the gametocyte viability in test [2] (concentration: 1 µM) and in test [2] (concentration: 10 µM) were 100 and 108, respectively.

For the molecule `FC(F)c1nc2ccccc2n1-c1nc(N2CCOCC2)nc(N2CCOCC2)n1`, the gametocyte viability is 98.5 in test [2] (concentration: 1 µM) and 108 in test [2] (concentration: 10 µM).

For the molecule `CS(=O)(=O)CCNCc1ccc(-c2ccc3ncnc(Nc4ccc(OCc5cccc(F)c5)c(Cl)c4)c3c2)o1` [Lapatinib Ditosylate (Tykerb)], the gametocyte viability is 102 in test [2] (concentration: 1 µM) and 98.2 in test [2] (concentration: 10 µM).

As for `CN(C)C/C=C/C(=O)Nc1cc2c(Nc3ccc(F)c(Cl)c3)ncnc2cc1O[C@H]1CCOC1` [Afatinib (BIBW2992)], the gametocyte viability in test [2] (concentration: 1 µM) was 92; in test [2] (concentration: 10 µM), 93.5.

For the molecule `COc1cc(Nc2c(C#N)cnc3cc(OCCCN4CCN(C)CC4)c(OC)cc23)c(Cl)cc1Cl` [Bosutinib (SKI-606)], the figures for the gametocyte viability in test [2] (concentration: 1 µM) and in test [2] (concentration: 10 µM) were 86.4 and 98.1, respectively.

With `N#CC(=Cc1ccc(O)c(O)c1)C(=O)NCc1ccccc1`, the gametocyte viability in test [2] (concentration: 1 µM) is 95.7; in test [2] (concentration: 10 µM), 101.

Take `NCCNS(=O)(=O)c1cccc2cnccc12`: the gametocyte viability in test [2] (concentration: 1 µM) is 105; in test [2] (concentration: 10 µM) it was 107.

Consider `Cc1ccc(S(=O)(=O)/C=C/C#N)cc1`, for which the gametocyte viability was 103 in test [2] (concentration: 1 µM) and 3.38 (active) in test [2] (concentration: 10 µM).

Regarding `O=C1NC(=O)/C(=C/c2ccc(-c3ccc(F)cc3O)o2)S1`, the gametocyte viability in test [2] (concentration: 1 µM) was 100; in test [2] (concentration: 10 µM), 110.

On to `CC1(COc2ccc3c(c2)ncn3-c2ccc3cccc(N4CCC(N)CC4)c3n2)COC1`, for which the gametocyte viability in test [2] (concentration: 1 µM) was 125; in test [2] (concentration: 10 µM) it was 112.

Turning to `Cc1ncc(-c2ccnc(Nc3ccc(S(C)(=O)=O)cc3)n2)n1C(C)C`, the gametocyte viability in test [2] (concentration: 1 µM) was 115; in test [2] (concentration: 10 µM), 119.

On to `Cc1cc(Nc2cc(N3CCN(C)CC3)nc(Sc3ccc(NC(=O)C4CC4)cc3)n2)n[nH]1` [VX-680 (MK-0457, Tozasertib)], for which the values for the gametocyte viability in test [2] (concentration: 1 µM) and in test [2] (concentration: 10 µM) were 97.5 and 84.3, respectively.

`C[C@@H]1CCN(C(=O)CC#N)C[C@@H]1N(C)c1ncnc2[nH]ccc12`: the gametocyte viability in test [2] (concentration: 1 µM) was 107; in test [2] (concentration: 10 µM) it was 110.

Turning to `OCCn1cc(-c2ccc3c(c2)CC/C3=N\O)c(-c2ccncc2)n1`, the gametocyte viability in test [2] (concentration: 1 µM) is 88.7; in test [2] (concentration: 10 µM) it was 99.6.

For `O=S(=O)(c1cccc2c(I)cccc12)N1CCCNCC1`, the gametocyte viability in test [2] (concentration: 1 µM) is 102; in test [2] (concentration: 10 µM) it was 94.1.

Take `CC(C)(C)n1nc(-c2ccc(Cl)cc2)c2c(N)ncnc21`: the gametocyte viability is 97 in test [2] (concentration: 1 µM) and 99.4 in test [2] (concentration: 10 µM).

With `O=S(=O)(c1cccc2c(Cl)cccc12)N1CCCNCC1`, the values for the gametocyte viability in test [2] (concentration: 1 µM) and in test [2] (concentration: 10 µM) were 93.2 and 90, respectively.

Regarding `COc1cc(C=C(C#N)C(N)=O)cc(CSc2nc3ccccc3s2)c1O`, the gametocyte viability in test [2] (concentration: 1 µM) was 111; in test [2] (concentration: 10 µM), 113.

On to `O=C(NOCC(O)CO)c1cc(Br)c(F)c(F)c1Nc1ccc(I)cc1F` (stereo unspecified), for which the gametocyte viability in test [2] (concentration: 1 µM) was 99.1; in test [2] (concentration: 10 µM), 97.3.

With `Cc1csc(-c2nnc(Nc3ccc(Oc4ncccc4-c4ccnc(N)n4)cc3)c3ccccc23)c1`, the results for the gametocyte viability in test [2] (concentration: 1 µM) and in test [2] (concentration: 10 µM) were 103 and 112, respectively.

As for `CCOc1cc2ncc(C#N)c(Nc3ccc(F)c(Cl)c3)c2cc1NC(=O)/C=C/CN(C)C` [Pelitinib (EKB-569)], the results for the gametocyte viability in test [2] (concentration: 1 µM) and in test [2] (concentration: 10 µM) were 85.3 and 99.8, respectively.

Take `COc1cc2nccc(Oc3ccc(NC(=O)C4(C(=O)Nc5ccc(F)cc5)CC4)cc3)c2cc1OC` [XL-184 free base (Cabozantinib)]: the figures for the gametocyte viability in test [2] (concentration: 1 µM) and in test [2] (concentration: 10 µM) were 100 and 83.1, respectively.

Regarding `C#Cc1cccc(Nc2ncnc3cc(OCCOC)c(OCCOC)cc23)c1` [Erlotinib HCl], the figures for the gametocyte viability in test [2] (concentration: 1 µM) and in test [2] (concentration: 10 µM) were 86.2 and 82.4, respectively.

For the molecule `CCN(CC)CCNC(=O)c1c(C)[nH]c(/C=C2\C(=O)Nc3ccc(F)cc32)c1C` [Sunitinib Malate (Sutent)], the gametocyte viability is 102 in test [2] (concentration: 1 µM) and 80.7 in test [2] (concentration: 10 µM).

For the molecule `CNC(=O)CN1CCC(Oc2cc3c(Nc4cccc(Cl)c4F)ncnc3cc2OC)CC1`, the gametocyte viability in test [2] (concentration: 1 µM) was 103; in test [2] (concentration: 10 µM) it was 106.

As to `Nc1ncnc2c1c(-c1cccc(OCc3ccccc3)c1)cn2C1CC(CN2CCCC2)C1` (stereo unspecified), the gametocyte viability in test [2] (concentration: 1 µM) was 94.4; in test [2] (concentration: 10 µM), 84.

As for `CCS(=O)(=O)Nc1ccc2[nH]c(O)c(C(=Nc3ccc(CN4CCCCC4)cc3)c3ccccc3)c2c1` [Hesperadin], the gametocyte viability is 110 in test [2] (concentration: 1 µM) and 108 in test [2] (concentration: 10 µM).

In the case of `Oc1ccc(-c2nc(-c3ccc(F)cc3)c(-c3ccncc3)[nH]2)cc1`, the gametocyte viability is 112 and 117 in test [2] (concentration: 1 µM); 115 and 132 in test [2] (concentration: 10 µM).

For `Cc1ccc(NC(=O)c2ccc(CN3CCN(C)CC3)cc2)cc1Nc1nccc(-c2cccnc2)n1` [Imatinib (Gleevec)], the gametocyte viability in test [2] (concentration: 1 µM) is 104; in test [2] (concentration: 10 µM) it was 110.

Consider `COc1cc2ncnc(Nc3cccc(Cl)c3)c2cc1OC`, for which the gametocyte viability in test [2] (concentration: 1 µM) was 109; in test [2] (concentration: 10 µM) it was 104.

On to `COc1ccc2c3n(c(=NC(=O)c4cccnc4)nc2c1OC)CCN3`, for which the values for the gametocyte viability in test [2] (concentration: 1 µM) and in test [2] (concentration: 10 µM) were 94.4 and 101, respectively.

For the molecule `COc1cc(Nc2ncc(F)c(Nc3ccc4c(n3)NC(=O)C(C)(C)O4)n2)cc(OC)c1OC` [R406(free base)], the gametocyte viability in test [2] (concentration: 1 µM) was 96.3; in test [2] (concentration: 10 µM), 103.

Regarding `Cc1cc(C(=O)NOCCO)c(Nc2ccc(I)cc2F)n(C)c1=O`, the gametocyte viability was 90.8 in test [2] (concentration: 1 µM) and 92.8 in test [2] (concentration: 10 µM).

Consider `Cc1ccc([N+](=O)[O-])cc1S(=O)(=O)N(C)/N=C/c1cnc2ccc(Br)cn12`, for which the results for the gametocyte viability in test [2] (concentration: 1 µM) and in test [2] (concentration: 10 µM) were 94.9 and 101, respectively.

On to `Cc1ccc(NC(=O)c2ccc(CN3CCN(C)CC3)cc2)cc1Nc1nc(-c2cccnc2)cs1` [Masitinib (AB1010)], for which the values for the gametocyte viability in test [2] (concentration: 1 µM) and in test [2] (concentration: 10 µM) were 104 and 80.3, respectively.
